Experimental data: PubChem BioAssay
Active and inactive are the calls of the source. Unless noted, how the calls were made is not given here.

Columns and labels:
[1] = anti-His antibody binders, primary screen, artefact control for SMM control protein annotation, biochemical, small-molecule microarray, 635 nm fluorescence (AID 1128); settings: anti-His Alexa647 antibody binding, higher = more signal;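 further: score merges feature fluorescence with signal-to-noise for each printed compound spot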
[2] = tested on: Human papillomavirus type 1a E7 protein (residues 1-88); experiment: HPV1a E7 small-molecule binders, primary screen, biochemical, small-molecule microarray, residues 1-88, 635 nm (AID 1129); settings: small-molecule microarray binding, fluorescence 635 nm; higher = more signal
[3] = biological target: Focal adhesion kinase 1 (Homo sapiens) (UniProt Q05397); experiment: small-molecule microarray binders of FAK, primary screen, biochemical, 635/667 nm fluorescence, BSA, DTT (AID 1130); settings: PTK2 binding, 635 nm fluorescence, higher = more signal;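 further: composite of spot emission at 667 nm and signal to noise over triplicate slides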
[4] = tested on: Fibrinogen (Alexa647-labelled); experiment: fibrinogen binders on compound microarrays, profiling panel, artefact control for SMM control-protein annotation, biochemical, small-molecule microarray, 635/667 nm fluorescence (AID 1131); settings: fibrinogen-A647 binding fluorescence, higher = more signal;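 further: z-score merges 667 nm fluorescence with per-spot signal-to-noise over triplicate slides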
[5] = biological target: Follistatin (Homo sapiens) (UniProt P19883); experiment: follistatin binders on small-molecule microarrays, primary screen, biochemical, small-molecule microarray, 635/667 nm fluorescence (AID 1132); settings: FST binding, 635 nm fluorescence, higher = more signal
[6] = biological target: Fibroblast growth factor 2 (Homo sapiens) (UniProt P09038); experiment: FGF2 binders on small-molecule microarrays, primary screen, biochemical, small-molecule microarray, 635/667 nm fluorescence (AID 1133); settings: small-molecule microarray binding, FGF2, fluorescence 635/667; higher = more signal
[7] = mitochondrial membrane potential change in A549 cells, profiling panel, cell-based, JC-1 fluorescence, basal, 24 h, 100 nL (AID 1138); settings: higher = more signal;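 further: A549 lung adenocarcinoma cells under basal conditions with no added stimulus; test concentration not given here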
Lefty1 = Lefty1 binders on small-molecule microarrays, primary screen, biochemical, small-molecule microarray, 635/667 nm fluorescence (AID 1139); settings: small-molecule microarray binding, fluorescence 635/667; higher = more signal
[8] = tested on: wheat germ agglutinin (Triticum aestivum), Alexa647-labelled; experiment: wheat germ agglutinin binders on compound microarrays, profiling panel, artefact control for SMM control-protein annotation, biochemical, small-molecule microarray, 635/667 nm fluorescence (AID 1140); settings: WGA-A647 binding, 635 nm fluorescence, higher = more signal;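 further: score merges 667 nm feature emission with signal to noise over triplicate slides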
[9] = biological target: Luciferin 4-monooxygenase (Photinus pyralis) (UniProt P08659); experiment: firefly luciferase enzyme inhibitors, primary screen, biochemical, luminescence, purified enzyme, 2006 set (AID 1141); settings: SteadyGlo luminescence, 30 min, higher = more signal, called active from +8 up or from −8 down;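 further: cell-free assay with purified firefly luciferase at 100 ng per well in PBS; test concentration not given here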
[10] = tested on: Wnt5a (protein binding on small-molecule microarray); experiment: Wnt5a binders on small-molecule microarray, primary screen, biophysical, 635/667 nm fluorescence (AID 1142); settings: 635 nm fluorescence, higher = more signal;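 further: fluorescence read at 667 nm with signal to noise per printed feature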
[11] = cell viability in Huh7 cells, primary screen, cytotoxicity control for HCV replication inhibitor project, CellTiter-Glo luminescence, basal, 48 h (AID 1143); settings: Huh7 HCV replicon, higher = more signal, called active from +8 up or from −8 down;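 further: Huh7 hepatoma cells carrying a hepatitis C replication reporter with no stimulus; test concentration not given here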
[12] = P. aeruginosa biofilm formation inhibitors, primary screen, PAO1 strain, BacTiter-Glo luminescence, LB-PBS (AID 1144); settings: 12 h, higher = more signal
[13] = CREB reporter modulators without forskolin, primary screen, cell-based, PC12, CRE-LacZ reporter, unstimulated (AID 1145); settings: no forskolin, luminescence, 4.5 h, higher = more signal, called active from +8 up or from −8 down
[14] = CREB reporter modulators under forskolin, primary screen, cell-based, PC12, CRE-LacZ reporter, forskolin-stimulated (AID 1146); settings: luminescence, 4.5 h, higher = more signal, called active from +8 up or from −8 down;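 further: PC12 cells with 6xCRE LacZ reporter stimulated by forskolin 10 µM; beta-galactosidase reporter signal reflecting CREB driven transcription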
[15] = biological target: Streptavidin (Streptomyces avidinii) (UniProt P22629); experiment: streptavidin binders on small-molecule microarray, primary screen, artefact control for SMM compound annotation, biophysical, 635/667 nm fluorescence (AID 1147); settings: streptavidin binding, higher = more signal;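 further: signal reflects streptavidin binding to arrayed compounds as a control protein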
[16] = small-molecule binders of probe aInhba, primary screen, biochemical, small-molecule microarray, 635/667 nm fluorescence (AID 1148); settings: higher = more signal;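 further: score merges 667nm spot fluorescence with signal-to-noise for antibody binding to printed compounds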
Torsin-1A (Homo sapiens) [17] = biological target: Torsin-1A (Homo sapiens) (UniProt O14656); experiment: torsin A binders from cell lysate, primary screen, small-molecule microarray, wild-type, 635/667 nm (AID 1149); settings: COS7 hTOR1A-WT lysate, 635 nm fluorescence, higher = more signal
Torsin-1A (Homo sapiens) [18] = biological target: Torsin-1A (Homo sapiens) (UniProt O14656); experiment: small-molecule binders of mutant TOR1A in lysate, primary screen, cell lysate, small-molecule microarray, COS7 lysate, 635/667 nm fluorescence (AID 1150); settings: COS7 hTOR1A mutant lysate, 635 nm fluorescence, higher = more signal;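 further: score pools 667 nm emission and signal to noise measuring lysate protein binding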
[19] = tested on: Sonic hedgehog protein (Shh); experiment: small-molecule binders of Shh protein, primary screen, biochemical, small-molecule microarray, 635/667 nm fluorescence (AID 1151); settings: small-molecule microarray binding, 635 nm fluorescence; higher = more signal;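 further: Shh protein binding to compounds spotted on small-molecule microarray slides; score combines spot fluorescence intensity with signal-to-noise across triplicate slides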

Sequence of Fibroblast growth factor 2 (Homo sapiens) (P09038 whole entry, looked up): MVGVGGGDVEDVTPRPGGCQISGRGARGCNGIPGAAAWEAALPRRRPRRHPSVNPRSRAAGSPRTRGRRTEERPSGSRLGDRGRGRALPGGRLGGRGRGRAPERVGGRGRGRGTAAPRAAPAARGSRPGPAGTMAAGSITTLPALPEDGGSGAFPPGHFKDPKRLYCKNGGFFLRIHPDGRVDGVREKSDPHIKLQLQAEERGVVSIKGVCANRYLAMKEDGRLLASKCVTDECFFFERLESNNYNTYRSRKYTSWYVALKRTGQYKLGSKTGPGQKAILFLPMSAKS
Sequence of Streptavidin (Streptomyces avidinii) (P22629 whole entry, looked up): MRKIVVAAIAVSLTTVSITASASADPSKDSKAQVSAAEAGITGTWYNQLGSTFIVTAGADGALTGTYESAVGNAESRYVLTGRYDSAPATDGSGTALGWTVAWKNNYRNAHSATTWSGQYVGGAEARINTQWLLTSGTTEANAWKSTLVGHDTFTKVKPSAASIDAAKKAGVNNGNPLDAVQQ
Sequence of Torsin-1A (Homo sapiens) (O14656 whole entry, looked up): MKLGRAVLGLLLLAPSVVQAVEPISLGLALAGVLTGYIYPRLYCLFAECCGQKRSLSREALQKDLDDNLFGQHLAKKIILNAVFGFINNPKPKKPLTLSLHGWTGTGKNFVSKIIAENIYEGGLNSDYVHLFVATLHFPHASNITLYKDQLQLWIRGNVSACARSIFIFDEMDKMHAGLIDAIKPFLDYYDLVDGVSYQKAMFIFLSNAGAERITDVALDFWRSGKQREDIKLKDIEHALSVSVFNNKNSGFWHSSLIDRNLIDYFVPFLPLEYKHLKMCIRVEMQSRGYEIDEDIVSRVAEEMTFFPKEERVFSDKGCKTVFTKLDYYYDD
Sequence of Luciferin 4-monooxygenase (Photinus pyralis) (P08659 whole entry, looked up): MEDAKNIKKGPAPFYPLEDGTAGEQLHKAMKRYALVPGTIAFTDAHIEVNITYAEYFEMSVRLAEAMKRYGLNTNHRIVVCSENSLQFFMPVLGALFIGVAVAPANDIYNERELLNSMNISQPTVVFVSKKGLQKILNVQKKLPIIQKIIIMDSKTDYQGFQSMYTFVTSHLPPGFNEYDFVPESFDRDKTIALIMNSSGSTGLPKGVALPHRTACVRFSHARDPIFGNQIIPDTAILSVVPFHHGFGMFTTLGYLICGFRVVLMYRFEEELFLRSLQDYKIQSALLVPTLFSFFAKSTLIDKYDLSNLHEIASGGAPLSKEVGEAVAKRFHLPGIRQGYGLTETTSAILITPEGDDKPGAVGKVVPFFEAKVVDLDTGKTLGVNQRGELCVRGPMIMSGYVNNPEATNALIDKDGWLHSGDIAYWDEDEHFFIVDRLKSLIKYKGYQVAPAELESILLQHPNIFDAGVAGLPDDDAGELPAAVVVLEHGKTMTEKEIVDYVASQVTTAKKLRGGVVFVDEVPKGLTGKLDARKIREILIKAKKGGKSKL
Sequence of Follistatin (Homo sapiens) (P19883 whole entry, looked up): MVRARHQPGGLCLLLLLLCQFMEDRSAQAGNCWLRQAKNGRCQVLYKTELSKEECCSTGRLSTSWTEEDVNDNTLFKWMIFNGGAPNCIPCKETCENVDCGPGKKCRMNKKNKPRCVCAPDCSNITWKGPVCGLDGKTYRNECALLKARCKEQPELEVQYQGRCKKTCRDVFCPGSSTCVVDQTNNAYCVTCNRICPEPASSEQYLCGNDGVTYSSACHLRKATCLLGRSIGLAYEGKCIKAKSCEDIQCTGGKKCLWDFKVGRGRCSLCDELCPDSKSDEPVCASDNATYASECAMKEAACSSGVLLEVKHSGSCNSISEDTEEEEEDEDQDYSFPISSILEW
Sequence of Focal adhesion kinase 1 (Homo sapiens) (Q05397 whole entry, looked up): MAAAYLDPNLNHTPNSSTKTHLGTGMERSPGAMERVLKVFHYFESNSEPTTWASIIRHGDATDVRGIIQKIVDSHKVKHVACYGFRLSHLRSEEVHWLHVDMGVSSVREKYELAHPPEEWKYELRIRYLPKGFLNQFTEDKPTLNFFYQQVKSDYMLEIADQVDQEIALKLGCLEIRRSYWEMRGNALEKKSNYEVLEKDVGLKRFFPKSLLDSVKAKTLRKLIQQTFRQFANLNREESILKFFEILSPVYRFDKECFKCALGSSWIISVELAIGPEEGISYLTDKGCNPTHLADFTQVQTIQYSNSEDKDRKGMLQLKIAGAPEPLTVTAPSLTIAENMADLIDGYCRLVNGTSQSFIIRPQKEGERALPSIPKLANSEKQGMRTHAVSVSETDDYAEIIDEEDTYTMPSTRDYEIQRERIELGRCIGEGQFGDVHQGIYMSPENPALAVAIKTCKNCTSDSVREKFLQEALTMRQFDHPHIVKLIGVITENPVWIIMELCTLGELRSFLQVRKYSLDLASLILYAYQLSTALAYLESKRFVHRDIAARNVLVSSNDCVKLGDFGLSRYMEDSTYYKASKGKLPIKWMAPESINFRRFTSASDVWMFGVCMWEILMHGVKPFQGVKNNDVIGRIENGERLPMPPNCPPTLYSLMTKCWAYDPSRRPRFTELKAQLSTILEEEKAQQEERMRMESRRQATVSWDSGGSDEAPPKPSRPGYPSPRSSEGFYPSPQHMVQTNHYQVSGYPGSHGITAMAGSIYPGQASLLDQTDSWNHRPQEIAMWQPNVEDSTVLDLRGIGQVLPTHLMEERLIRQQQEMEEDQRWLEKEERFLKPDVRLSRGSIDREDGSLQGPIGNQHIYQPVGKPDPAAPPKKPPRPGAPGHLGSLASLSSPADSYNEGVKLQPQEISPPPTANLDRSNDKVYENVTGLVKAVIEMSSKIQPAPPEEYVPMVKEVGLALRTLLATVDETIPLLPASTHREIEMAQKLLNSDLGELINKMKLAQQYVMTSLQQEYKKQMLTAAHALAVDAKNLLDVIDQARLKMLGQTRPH

SMILES	composite z-score [1]	composite z-score [2]	composite z-score [3]	composite z-score [4]	composite z-score [5]	composite z-score [6]	z-score [7]	composite z-score (Lefty1)	composite z-score [8]	z-score [9]	composite z-score [10]	z-score [11]	z-score [12]	z-score [13]	z-score [14]	composite z-score [15]	composite z-score [16]	composite z-score (Torsin-1A (Homo sapiens) [17])	composite z-score (Torsin-1A (Homo sapiens) [18])	composite z-score [19]
CN1C(=O)C2C=CC(C(O)c3cccc4ccccc34)N(N3CCCCC3)C2C1=O (stereo not given)	2.11	1.15	0.127	0.853	1.23	0.225	-0.0645	0.789	1.3	-0.848 (inactive)	0.156	0.64 (inactive)	0.32 (inactive)	-0.136 (inactive)	0.0556 (inactive)	1.85	0.0582	0.613	0.781	0.169
CO[C@]12C=C(Br)[C@@H](C[C@@H]1c1cccc(C)c1)[C@@]1(CO1)C2=O	0.177	-0.322	-0.129	-0.407	0.415	0.391	-0.645	0.802	-0.0489	1.02 (inactive)	-0.161	-0.795 (inactive)	-0.863 (inactive)	0.223 (inactive)	5.27 (inactive)	-0.433	-0.154	-0.436	-0.407	0.841
C=C(COC)C(=O)CC[C@@H](OC(=O)c1cccnc1)c1ccc(OCCO)cc1	0.282	0.659	-0.157	0.108	1.4	1.78	0.822	1.21	0.237	-3.79 (inactive)	1.71	-7.08 (inactive)	0.403 (inactive)	5.67 (inactive)	0.0067 (inactive)	-0.23	0.0471	0.889	0.321	1.54
COCCCNC(=O)[C@@]1(Cc2ccccc2N=[N+]=[N-])N=C(c2ccc(OCCCO)cc2)O[C@H]1c1ccccc1	2.18	1.21	0.854	0.776	1.46	1.03	0.624	0.256	0.759	-0.97 (inactive)	1.51	-4.36 (inactive)	-1.31 (inactive)	0.558 (inactive)	-0.472 (inactive)	-0.459	0.0589	3.67	3.61	0.55
C=C(C)C1CCC(C(O)C2C=CC3C(=O)N(C)C(=O)C3N2N2CCCCC2)CC1 (stereo not given)	1.17	1.24	0.525	0.884	1.21	0.286	0.32	0.962	1	0.344 (inactive)	0.467	0.635 (inactive)	-0.0283 (inactive)	0.622 (inactive)	0.924 (inactive)	1.61	0.143	0.476	1.34	0.758
O=C1C2C=CC(C(O)c3ccccc3)N(Nc3ccccc3F)C2C(=O)N1c1ccccc1 (stereo not given)	0.513	0.506	0.0669	0.168	-0.0118	-0.248	0.462	0.347	0.0842	0.541 (inactive)	0.1	-1.7 (inactive)	0.298 (inactive)	0.0707 (inactive)	0.39 (inactive)	0.23	-0.127	-0.292	-0.493	-0.244
COCCOC(=O)N1C(=O)[C@@]2(c3cc(C#Cc4ccc(OC)cc4)ccc31)[C@H](C(=O)Nc1nc3ccccc3s1)[C@H]1C(=O)O[C@H](c3ccccc3)[C@H](c3ccccc3)N1[C@@H]2c1ccc(OCCO)cc1	1.14	1.12	0.168	0.809	1.17	1.28	-2.19	0.87	0.494	-3.71 (inactive)	0.755	-1.12 (inactive)	0.133 (inactive)	0.757 (inactive)	0.442 (inactive)	1.12	0.246	-0.129	0.337	1.84
[N-]=[N+]=Nc1ccccc1C[C@]1(C(N)=O)N=C(c2ccc(OCCCO)cc2)O[C@H]1c1ccccc1N=[N+]=[N-]	1.91	1.21	-0.0221	0.941	0.228	0.132	-0.777	-0.24	0.448	-4.76 (inactive)	0.611	-4.95 (inactive)	-0.783 (inactive)	1.6 (inactive)	-1.25 (inactive)	1.22	0.189	0.747	0.986	-0.191
C=CCNC(=O)[C@H]1[C@@H]2C(=O)O[C@@H](c3ccccc3)[C@@H](c3ccccc3)N2[C@@H](c2ccc(O)cc2)[C@]12C(=O)Nc1ccc(C#CC3(O)CCCCCC3)cc12	2.76	0.277	0.201	0.481	1.16	0.267	-1.22	-0.15	0.0932	0.452 (inactive)	-0.0118	-1.11 (inactive)	-1.06 (inactive)	-0.0246 (inactive)	-0.301 (inactive)	0.163	0.0899	0.935	1.89	1.13
COCCOC(=O)N1C(=O)[C@@]2(c3cc(C#CC4=CCCCC4)ccc31)[C@H](c1ccccc1OCCO)N1[C@H](c3ccccc3)[C@H](c3ccccc3)OC(=O)[C@H]1[C@@H]2C(=O)Nc1nc2ccccc2s1	1.16	0.96	0.96	0.868	1.19	0.731	-2.14	1.09	0.754	-2.08 (inactive)	0.632	-2.06 (inactive)	0.305 (inactive)	-0.0526 (inactive)	0.687 (inactive)	0.827	0.0497	0.881	0.344	1.27
